Data as given in PubChem BioAssay (Tox21).
Results filed as inconclusive are left out. A call without a number means that no potency is given here. Calls of active or inactive are those of the source. Unless noted, calls follow the shape of the dose curve; as a rule, active = well fitted curve in the direction sought with a large enough effect in the repeat runs; inconclusive = weak or mixed curves; inactive = no such curve, though single readings can be large; an effect the other way counts as inactive or inconclusive.

Assays:
[1] = molecular target: Progesterone receptor (Homo sapiens) (UniProt P06401); experiment: qHTS assay to identify small molecule agonists of the progesterone receptor (PR) signaling pathway (AID 1346784; calls by dose curve; also: nearly all actives have a fitted effect of over 30% in size; also: potency is read from the fitted curve at half-maximal effect); conditions: PR-UAS-bla HEK293T, beta-lactamase FRET ratio, 16 h; series mostly up to 92.4 µM
In short: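 Reporter assay, GripTite PR-UAS-bla HEK 293T cells: 16 hr exposure to DMSO-dissolved compounds at 37C, 5% CO2, in steroid-depleted (2% charcoal-stripped FBS) medium; beta-lactamase measured by FRET fluorescence.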

[2] = molecular target: Progesterone receptor (Homo sapiens) (UniProt P06401); experiment: qHTS assay to identify small molecule antagonists of the progesterone receptor (PR) signaling pathway (AID 1346795; active = well fitted inhibition curve with a large enough effect in the signal ratio in the repeat runs, not every such curve was filed as active; the % refers to the signal ratio; also: potency is read from the fitted curve at half-maximal effect); conditions: PR-UAS-bla HEK293T, beta-lactamase FRET ratio, 16 h; series mostly up to 92.4 µM
In short: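 Stimulus R5020 at 1 nM final; cells HEK293T PR-UAS-bla; medium with 2% charcoal-stripped FBS; compound exposure 16 hr at 37C, 5% CO2; detection by FRET beta-lactamase substrate, 2 hr, room temperature.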

[3] = qHTS assay to identify small molecule antagonists of the progesterone receptor (PR) signaling pathway - cell viability counter screen (AID 1346798); conditions: PR-UAS-bla HEK293T viability, CellTiter-Glo luminescence, 16 h; series mostly up to 42.5 µM; also: nearly all actives have a fitted effect of over 50% in size
In short: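 In the same plates used for the beta-lactamase readout, cell viability of compound- and R5020-treated PR-UAS-bla HEK293T cells (16 hr, 37C) was assessed by CellTiter-Glo luminescence.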

[4] = qHTS assay to identify small molecule agonists of the progesterone receptor (PR) signaling pathway - cell viability counter screen (AID 1346799; calls by dose curve; also: nearly all actives have a fitted effect of over 45% in size); conditions: PR-UAS-bla HEK293T viability, CellTiter-Glo luminescence, 16 h; series mostly up to 92.4 µM
In short: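 Multiplexed viability read: CellTiter-Glo luminescence, 30 min RT, following LiveBLAzer FRET measurement on PR-UAS-bla HEK293T cells exposed to compounds 16 hr.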

[5] = qHTS assay to identify small molecule antagonists of the TGF-beta/Smad signaling pathway - cell viability counter screen (AID 1346824); conditions: SBE-bla HEK293T viability, CellTiter-Glo luminescence; series mostly up to 76.8 µM; also: nearly all actives have a fitted effect of over 50% in size
In short: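 Cytotoxicity counter-screen run in the same wells as the beta-lactamase Smad reporter read: CellTiter-Glo luminescence after 30 min at room temperature. HEK 293T SBE-bla cells had 5 hr compound exposure at 37 C with TGF-beta1 (0.25 ng/mL stock).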

[6] = molecular target: Thyrotropin-releasing hormone receptor (Homo sapiens) (UniProt P34981); experiment: qHTS assay to identify small molecule antagonists of the thyrotropin-releasing hormone receptor (TRHR) signaling pathway (AID 1346877; active = well fitted inhibition curve with a large enough effect in the repeat runs, not every such curve was filed as active); conditions: TRHR-HEK293, TRH-induced calcium fluorescence, antagonist mode; series mostly up to 51.3 µM
In short: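 Antagonism is measured as suppression of the calcium response to 1 nM TRH in TRHR-HEK293 cells that have been dye-loaded for 2 h at 37 °C after overnight plating. Each compound is tested at 15 concentrations in triplicate.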

[7] = molecular target: Thyrotropin-releasing hormone receptor (Homo sapiens) (UniProt P34981); experiment: qHTS assay to identify small molecule agonists of the thyrotropin-releasing hormone receptor (TRHR) signaling pathway (AID 1346891; calls by dose curve); conditions: TRHR-HEK293 calcium fluorescence, agonist mode; series mostly up to 57.6 µM
In short: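 Readout was intracellular calcium fluorescence in TRHR-Hek293 cells. Cells were incubated 18 h, dye-loaded 2 h at 37 °C, and treated with compound in agonist mode.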

[8] = Human pregnane X receptor (PXR) small molecule agonists, qHTS cell viability counter screen (AID 1346977); conditions: PXR-Luc HepG2 viability, CellTiter-Fluor, 24 h; series mostly up to 92.4 µM; also: nearly all actives have a fitted effect of over 50% in size
In short: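 In each well, the PXR reporter HepG2 line was checked for viability: CellTiter-Fluor reagent added 23hr post-dosing, fluorescence read after 1hr incubation at 37C.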

[9] = qHTS assay to identify small molecule agonists of the TGF-beta/Smad signaling pathway - cell viability counter screen (AID 1346829); conditions: SBE-bla HEK293T viability, CellTiter-Glo luminescence, 5 h; series mostly up to 76.8 µM; also: top concentration of the series differs between compounds; nearly all actives have a fitted effect of over 45% in size
In short: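 Same-well cytotoxicity: CellTiter-Glo added after the 2 hr room-temperature beta-lactamase substrate step, luminescence measured 30 min later; cells had 5 hr of compound at 37 C.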

[10] = qHTS assay to identify small molecule agonists of the TGF-beta/Smad signaling pathway (AID 1346859; active = well fitted activation curve with a large enough effect in the signal ratio in the repeat runs, not every such curve was filed as active; the % refers to the signal ratio); conditions: SBE-bla HEK293T, TGF-beta/Smad beta-lactamase reporter, 5 h; series mostly up to 76.8 µM
In short: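 Screening used HEK 293T SBE-bla cells at 4,000/well. Test agents: 5 hr, 37 C. Detection: FRET substrate, 2 hr RT, then excitation 405 nm with emissions at 460 and 530 nm.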

Progesterone receptor (Homo sapiens), sequence (P06401 whole entry, looked up): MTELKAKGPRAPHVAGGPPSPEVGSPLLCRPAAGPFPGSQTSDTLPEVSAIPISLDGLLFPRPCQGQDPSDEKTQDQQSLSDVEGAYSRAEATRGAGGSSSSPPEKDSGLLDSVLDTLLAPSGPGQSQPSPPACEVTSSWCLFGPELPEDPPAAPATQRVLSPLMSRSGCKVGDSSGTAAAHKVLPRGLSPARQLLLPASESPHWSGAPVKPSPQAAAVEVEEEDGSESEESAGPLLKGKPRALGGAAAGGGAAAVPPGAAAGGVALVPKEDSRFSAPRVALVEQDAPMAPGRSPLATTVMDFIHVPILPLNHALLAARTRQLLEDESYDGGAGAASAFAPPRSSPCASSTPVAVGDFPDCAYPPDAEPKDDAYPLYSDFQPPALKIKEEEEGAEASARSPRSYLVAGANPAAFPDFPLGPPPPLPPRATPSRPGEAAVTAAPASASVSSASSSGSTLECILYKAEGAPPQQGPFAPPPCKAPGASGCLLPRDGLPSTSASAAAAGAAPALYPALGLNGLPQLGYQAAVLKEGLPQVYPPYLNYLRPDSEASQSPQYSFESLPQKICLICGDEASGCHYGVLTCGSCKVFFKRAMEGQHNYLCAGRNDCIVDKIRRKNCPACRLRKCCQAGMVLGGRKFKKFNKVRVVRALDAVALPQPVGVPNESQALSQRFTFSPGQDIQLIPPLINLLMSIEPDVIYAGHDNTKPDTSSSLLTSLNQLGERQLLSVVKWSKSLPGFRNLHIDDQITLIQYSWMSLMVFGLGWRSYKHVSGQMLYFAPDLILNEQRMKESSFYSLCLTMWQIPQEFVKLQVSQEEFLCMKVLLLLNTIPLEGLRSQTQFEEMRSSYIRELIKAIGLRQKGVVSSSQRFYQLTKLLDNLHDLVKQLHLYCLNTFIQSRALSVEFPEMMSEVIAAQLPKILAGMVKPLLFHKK
Thyrotropin-releasing hormone receptor (Homo sapiens), sequence (P34981 whole entry, looked up): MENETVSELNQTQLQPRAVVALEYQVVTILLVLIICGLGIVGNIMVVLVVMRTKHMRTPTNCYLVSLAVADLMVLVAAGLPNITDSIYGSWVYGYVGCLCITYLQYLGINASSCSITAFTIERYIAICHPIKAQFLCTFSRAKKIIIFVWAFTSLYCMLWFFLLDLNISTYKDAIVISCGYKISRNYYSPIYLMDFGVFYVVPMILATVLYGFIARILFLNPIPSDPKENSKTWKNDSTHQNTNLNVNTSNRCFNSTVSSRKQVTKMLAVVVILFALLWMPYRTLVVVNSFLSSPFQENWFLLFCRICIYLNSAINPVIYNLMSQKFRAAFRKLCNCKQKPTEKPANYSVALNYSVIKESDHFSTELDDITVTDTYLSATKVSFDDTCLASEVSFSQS

SMILES	Potency [1]	Potency [2]	Potency [3]	Potency [4]	outcome [5]	outcome [6]	Potency [7]	Potency [8]	outcome [9]	outcome [10]
CCCCCOc1ccc(C2SC(=O)NC2=O)cc1OCC (stereo not drawn)	inactive	inactive	inactive	inactive	inactive	inactive	inactive	inactive		
CN(C)CC[C@@H](c1ccc(Cl)cc1)c1ccccn1	inactive	inactive	inactive	inactive		inactive	inactive		inactive	inactive
COc1cc2c(cc1N)oc1ccccc12	inactive	44.2 µM (active)	inactive		inactive	inactive	inactive		inactive	inactive
CN(CC1(C)CCCO1)S(=O)(=O)c1ccc(Cl)c(S(N)(=O)=O)c1 (stereo not drawn)	inactive	inactive	inactive	inactive		inactive	inactive		inactive	inactive
CC(CNC1CCCCC1)OC(=O)c1ccccc1 (stereo not drawn)	inactive	inactive	inactive	inactive		inactive	inactive	inactive	inactive	inactive
CCc1cc2cc(OC)c(OC)cc2c(Cc2ccccc2)n1	inactive	16.8 µM (active)	inactive		inactive				inactive	inactive
CC(=O)OC1C2(C)CCC(C2)C1(C)C (stereo not drawn)	inactive	inactive	inactive	inactive		inactive	inactive	inactive	inactive	inactive
CCc1cc(Cl)c(OC)c(C(=O)NC[C@@H]2CCCN2CC)c1O	inactive	inactive	inactive		inactive			inactive	inactive	inactive
Cc1ccc([N+](=O)[O-])cc1Cl	inactive	inactive	inactive		inactive	inactive	inactive		inactive	inactive
COC(=O)/C=C(/C)N	inactive	inactive	inactive	inactive		inactive	inactive	inactive	inactive	inactive
CCCOCCC	inactive	inactive	inactive		inactive	inactive	inactive	inactive		inactive
NC(=O)NS(=O)(=O)c1ccc(Cl)cc1	inactive	inactive	inactive		inactive	inactive	inactive		inactive	inactive
NCCCN1CCN(CCCN)CC1	inactive	inactive		inactive	inactive	inactive	inactive	inactive		inactive
O=C(CCCl)NCc1ccccc1	inactive	inactive		inactive		inactive	inactive	inactive	inactive	inactive
C/C(=N\O)[C@@H](C)NCC(C)(C)CN[C@H](C)/C(C)=N/O	inactive	inactive		inactive	inactive	inactive	inactive		inactive	inactive
CC(=O)OC(C)OC(C)=O	50 µM (active)	inactive		inactive	inactive	inactive	inactive	inactive	inactive	inactive
C=C(C)C(=O)OCCOP(=O)(O)O	inactive	inactive		inactive	inactive	inactive	inactive	inactive	inactive	inactive
